aSyn 5UTR inh – MLPCN primary screen, SNCA 5' untranslated region; alpha-synuclein 5'UTR reporter, inhibitor activity; inhibition, % (tested at 7.5 µM); actives 0.82% (n = 300,000); AID 1813; in the data active = inhibition above about 60%;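 also: H4 neuroglioblastoma cells stably carrying SNCA 5'UTR luciferase fusion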
Mdm2-MdmX inh – disrupts the human Mdm2-MdmX interaction. actives 3% (n = 330,000). SaOS-2 split-luciferase Mdm2/MdmX complementation, luminescence. inhibition, % at 8 µM;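 active = inhibition of at least 50% at 8 µM in the primary screen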
Gli-Sufu antag – blocks Gli-Sufu signaling in a luciferase reporter; Sufu-KO-LIGHT fibroblasts, Gli luciferase reporter luminescence; inhibition, % at 5 µM; actives 0.74% (n = 340,000); AID 588413;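 active = inhibition above about 55%, limit read from the data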
KLF5 inh – kruppel-like factor 5 inhibition | DLD-1 KLF5 promoter-luciferase reporter, luminescence | inhibition, % at 5 µM | actives 0.23% (n = 290,000) | AID 1700;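 active = inhibition above a per-plate limit of that plate's mean compound inhibition plus 3 SD, cut at about 60% in these data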;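 also: higher means less KLF5 promoter-driven luciferase light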
Jurkat NFkB inh – inhibitors of the PMA/ionomycin-induced NF-kB reporter in Jurkat cells | PMA/ionomycin-induced NF-kB luciferase reporter, luminescence | inhibition, % at 4 µM | actives 0.53% (n = 330,000) | AID 435003; in the data active = inhibition above about 50%
697 NFkB inh – inhibitors of the PMA/ionomycin-induced NF-kB reporter in 697 B cells; 697 B-cell NF-kB luciferase reporter, 16 h; inhibition, % at 4 µM; actives 0.33% (n = 330,000); AID 435022; in the data active = inhibition above about 35%
KLF5 inh confirm – confirmation of KLF5 inhibitors; actives 79% (n = 610); DLD-1 KLF5 promoter firefly luciferase reporter, luminescence; AID 1834; shares compounds with KLF5 inh; inhibition, % at 4 µM;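 active = inhibition above a set limit taken from the earlier primary screen, cut at about 63% in these data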
IEC-6 tox trip – kills rat IEC-6 cells in KLF5 counter-screen; shares compounds with KLF5 inh; IEC-6 rat intestinal cells, viability luminescence; inhibition, % at 4 µM; actives 56% (n = 610); AID 1905; in the data active = inhibition above about 23%;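 also: cells exposed to compounds for 48 hours before viability read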
697 NFkB conf – inhibitors of the PMA/ionomycin-induced NF-kB reporter in 697 B cells, retest | shares compounds with 697 NFkB inh | 697 B-cell NF-kB luciferase, 16 h | inhibition, % at 4 µM | actives 35% (n = 2,000) | AID 449746; in the data active = inhibition mostly above about 28%, no sharp cut-off; inactive = mostly below about 22%
Large screens that a line does not name were inactive (follow-up assays come after a bar, where shown). Hits are enriched below; roughly 4.1% of the tested compounds scored in any of these assays.

CC1=CC2OC3CC4OC(=O)C=CC=CC(C(C)O)OCC(O)C5(C)OC5C(=O)OCC2(CC1O)C4(C)C31CO1 (stereo not given)	Gli-Sufu antag 88.3 (no result: aSyn 5UTR inh, Mdm2-MdmX inh, KLF5 inh, Jurkat NFkB inh, 697 NFkB inh)
c1ccc(CCN2CCCCC2)nc1	none (no result: aSyn 5UTR inh, Mdm2-MdmX inh, KLF5 inh, Jurkat NFkB inh, 697 NFkB inh)
COC(=O)C1=C(c2ccc(F)cc2OCc2ccccc2)C[C@@H]2CC[C@H]1N2C(=O)NC1Cc2ccccc2C1	none (no result: aSyn 5UTR inh, KLF5 inh)
CC1CC(C)(O)CC(C(O)CC2CC(=O)NC(=O)C2)C1=O (stereo not given)	Gli-Sufu antag 83.8 (no result: aSyn 5UTR inh, Mdm2-MdmX inh, KLF5 inh, Jurkat NFkB inh, 697 NFkB inh)
COCCCn1c(N)c(C(=O)OCCOC)c2nc3ccccc3nc21	none
CC12CC[C@H]3[C@@H](CCC4(O)C[C@H](O)CCC34/C=N/NC(=O)Cc3ccccc3)C1(O)CCC2C1=CC(=O)OC1 (stereo not given in full)	none
COc1ccc(CNC(=O)CCC(=O)N2C[C@H]3C[C@H](C2)c2cccc(=O)n2C3)cc1	none
CCC1CN2CCc3cc(OC)c(OC)cc3C2CC1CC1NCCc2c1[nH]c1ccc(O)cc21 (stereo not given)	Gli-Sufu antag 86.5 (no result: aSyn 5UTR inh, Mdm2-MdmX inh, KLF5 inh, Jurkat NFkB inh, 697 NFkB inh)
CC1=CC(C)CC(C)OC(=O)CC(c2ccc(O)cc2)NC(=O)C(Cc2c(Br)[nH]c3ccccc23)N(C)C(=O)C(C)NC(=O)C(C)C1 (stereo not given)	Gli-Sufu antag 83.3 (no result: aSyn 5UTR inh, Mdm2-MdmX inh, KLF5 inh, Jurkat NFkB inh, 697 NFkB inh)
CCC1(CCC(C)C)C(=O)NC(=S)NC1=O	none (no result: aSyn 5UTR inh, Mdm2-MdmX inh, KLF5 inh, Jurkat NFkB inh, 697 NFkB inh)
CCOC(=O)c1c(N)n(CCCOC(=O)c2ccco2)c2nc3ccccc3nc12	aSyn 5UTR inh 114.3
CC1c2ccccc2-n2nncc2CN1C (stereo not given)	none (no result: aSyn 5UTR inh, Mdm2-MdmX inh, KLF5 inh, Jurkat NFkB inh, 697 NFkB inh)
CC(N)C(=O)NC1C2C(=C(O)CC(O)C2O)C(=O)OC1(C)C(Cl)Cl (stereo not given)	Gli-Sufu antag 75.8 (no result: aSyn 5UTR inh, Mdm2-MdmX inh, KLF5 inh, Jurkat NFkB inh, 697 NFkB inh)
CCCCCn1c(=O)c(C(=O)Nc2ccccc2S(N)(=O)=O)c(O)c2ccccc21	aSyn 5UTR inh 68.8
O=C(O)C1C2c3ccccc3C(=O)C1(C(=O)O)c1ccccc12 (stereo not given)	none (no result: aSyn 5UTR inh, Mdm2-MdmX inh, KLF5 inh, Jurkat NFkB inh, 697 NFkB inh)
CN1CCN(c2ccc([N+](=O)[O-])c3no[n+]([O-])c23)CC1	aSyn 5UTR inh 97.8, Gli-Sufu antag 65.5 (no result: Mdm2-MdmX inh, Jurkat NFkB inh, 697 NFkB inh)
C[C@H]1CC[C@H]2NCCN[C@H]2C1	none
CC12CC[C@H]3[C@@H](CCC4(O)C[C@H](O)CCC34/C=N/NC(=O)c3ccccc3[N+](=O)[O-])C1(O)CCC2C1=CC(=O)OC1 (stereo not given in full)	aSyn 5UTR inh 117.3
Cc1ccc(Cn2nc(C(=O)Nc3ccc(Br)cc3)cc2C)cc1	none
CC1=CC2OC3CC4OC(=O)C=CC=CC(=O)OCCC(C)C(O)C(=O)OCC2(CC1)C4(C)C31CO1 (stereo not given)	Gli-Sufu antag 92.0 (no result: aSyn 5UTR inh, Mdm2-MdmX inh, KLF5 inh, Jurkat NFkB inh, 697 NFkB inh)
CC(C)[C@]12CC(=O)[C@H](C)[C@H]1C2	none (no result: aSyn 5UTR inh, KLF5 inh)
C=C1C(=O)OC2CC(C)C3C=CC(=O)C3(C)C(O)C12 (stereo not given)	Gli-Sufu antag 93.9 (no result: aSyn 5UTR inh, Mdm2-MdmX inh, KLF5 inh, Jurkat NFkB inh, 697 NFkB inh)
CNC(=O)Oc1ccccc1C1CCCCC1	none (no result: aSyn 5UTR inh, Mdm2-MdmX inh, KLF5 inh, Jurkat NFkB inh, 697 NFkB inh)
CCc1cc(=O)[nH]c(SCCCF)n1	none
CCn1cc(CN2CCCC(C(=O)c3sccc3C)C2)cn1 (stereo not given)	none
C[C@H]1[C@@H](OS(=O)(=O)O)C[C@@H]2C[C@H]([C@@H](O)c3cc(=O)[nH]c(=O)[nH]3)NC3=NC[C@H]1N32	Gli-Sufu antag 76.2 (no result: aSyn 5UTR inh, Mdm2-MdmX inh, KLF5 inh, Jurkat NFkB inh, 697 NFkB inh)
COC(=O)C1=C(c2ccc(Cl)c(C(F)(F)F)c2)C[C@@H]2CC[C@H]1N2C(=O)NCc1ccco1	none (no result: aSyn 5UTR inh, KLF5 inh)
O=C(Nc1ccc(OC(=O)N2CCCCC2)cc1)N1CCOCC1	aSyn 5UTR inh 88.9, KLF5 inh 68.2, 697 NFkB inh 57.9 | KLF5 inh confirm inactive | IEC-6 tox trip inactive | 697 NFkB conf inactive
COc1cc2cc(C(=O)N3CC(COS(C)(=O)=O)c4ccc(O)cc43)[nH]c2c(OC)c1OC (stereo not given)	Gli-Sufu antag 94.0 (no result: aSyn 5UTR inh, Mdm2-MdmX inh, KLF5 inh, Jurkat NFkB inh, 697 NFkB inh)
COc1cc(/C=C2\C[C@H]3[C@@H]4CC=C5C[C@@H](N6CCCC6)CC[C@]5(C)[C@H]4CC[C@]3(C)[C@H]2O)cc(OC)c1OC	none (no result: aSyn 5UTR inh, Mdm2-MdmX inh, KLF5 inh, Jurkat NFkB inh, 697 NFkB inh)
COC(=O)C1=C(c2ccc(C(C)=O)cc2)C[C@@H]2CC[C@H]1N2C(=O)NCCCOC(C)C	none (no result: aSyn 5UTR inh, KLF5 inh)
CC(C)[C@]12O[C@H]1[C@@H]1O[C@]13[C@]1(O[C@H]1C[C@H]1C4=C(CC[C@@]13C)C(=O)OC4)[C@@H]2O	aSyn 5UTR inh 124.0, KLF5 inh 104.4 (no result: Mdm2-MdmX inh, Gli-Sufu antag, Jurkat NFkB inh, 697 NFkB inh)
CNC(=O)Oc1ccc(-c2cn3cc(C)ccc3n2)cc1	aSyn 5UTR inh 75.5
C#CC[N+]1(C)[C@@H]2CC[C@H]1CC(OC(=O)C(CO)c1ccccc1)C2 (stereo not given in full)	none
CC(O)C1C=CC=CC(=O)OC2CC3OC4C5OC5(C)C(O)CC4(COC(=O)C(O)C(C)CCO1)C2(C)C31CO1 (stereo not given)	Gli-Sufu antag 91.9 (no result: aSyn 5UTR inh, Mdm2-MdmX inh, KLF5 inh, Jurkat NFkB inh, 697 NFkB inh)
CC(C)(O)/C=C/C(=O)C(C)(O)C1C(O)CC2(C)C3CC=C4C(C=C(O)C(=O)C4(C)C)C3(C)C(=O)CC12C (stereo not given)	Gli-Sufu antag 88.8 (no result: aSyn 5UTR inh, Mdm2-MdmX inh, KLF5 inh, Jurkat NFkB inh, 697 NFkB inh)
COC(=O)C1=C(c2ccc(OCc3ccccc3)cc2)C[C@@H]2CC[C@H]1N2C(=O)NCc1cccc(OC)c1	none (no result: aSyn 5UTR inh, KLF5 inh)
CC(=O)O[C@H]1C[C@@H]2OC3C=C(C)CCC3(C)[C@@]1(C)[C@@]21CO1 (stereo not given in full)	Gli-Sufu antag 66.0 (no result: aSyn 5UTR inh, Mdm2-MdmX inh, KLF5 inh, Jurkat NFkB inh, 697 NFkB inh)
Cn1c(=O)n(C)c2cc([N+](=O)[O-])c(N3CCNCC3)cc21	Gli-Sufu antag 57.3
O=[N+]([O-])c1cc(F)c(N2CCCC2)cc1N1CCNCC1	none (no result: Gli-Sufu antag)
